Several values for one entry are separate records, joined by “and”; a condition that tells them apart may be missing. Equal entries are not always repeated. Records with an inconclusive call do not appear. Unmarked numbers belong to inactive results. Activity calls are given as the source filed them. Calls follow the shape of the dose curve; as a rule, active = well fitted curve in the direction sought with a large enough effect; inconclusive = small, poorly fitted or top-dose-only effect, or another doubt; inactive = no such curve, though single readings can be large; an effect the other way counts as inactive or inconclusive.

For 17 molecules, Potency and activity (max response) results are on record in PubChem BioAssay (NCATS).

A short description of experiment [1]: Viability qHTS for spleen associated tyrosine kinase inhibitor (SYKi) drug resistant MV4-11 cells (AID 1963824). Also: nearly all actives have a fitted effect of over 35% in size. Also: potency is read from the fitted curve at half-maximal effect. In a few lines: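 SYK-inhibitor-resistant MV4-11 AML cells were seeded at 500 per well onto compound and cultured 72 hours (37 °C, 5% CO2). CellTiter-Glo was then added, and after 10 min at room temperature, luminescence gave viability.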
Experiment [2] can be described thus: Quantitative highthroughput screen to assess conditional lethalithy of NOMO1 cells grown in Human Plasma-Like Medium with dialyzed fetal bovine serum (HPLM+ds) (AID 1963878). Also: nearly all actives have a fitted effect of over 35% in size. Also: potency is read from the fitted curve at half-maximal effect.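 As to Viability: 100% = DMSO wells and 0% = empty wells on each plate.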 In a few lines:
(§1)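 Each medium arm—HPLM with 10% dialyzed FBS, or RPMI1640 with 5 mM glucose and 10% untreated or dialyzed FBS—was screened against an 11-point, 3-fold compound titration for 48 h at 37 °C, with CellTiter-Glo luminescence as endpoint.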

Experiment [3] is described as follows: Quantitative highthroughput screen to assess conditional lethalithy of SEM cells grown in RPMI1640 with unreated serum (RPMI+s) (AID 1963883). Also: nearly all actives have a fitted effect of over 35% in size. Also: potency is read from the fitted curve at half-maximal effect.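 As to Viability: 100% = DMSO wells and 0% = empty wells without cells.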 An outline of the steps:
as §1

Experiment [4] in a line: Quantitative highthroughput screen to assess conditional lethalithy of P12 Ichikawa cells grown in Human Plasma-Like Medium with dialyzed fetal bovine serum (HPLM+ds) (AID 1963879). Also: nearly all actives have a fitted effect of over 35% in size. Also: potency is read from the fitted curve at half-maximal effect. As to Viability: series mostly up to about 46 µM. The conditions noted are these: Potency: viability. An outline of the steps:
as §1

Experiment [5] in a line: Quantitative highthroughput screen to assess conditional lethalithy of P12 Ichikawa cells grown in RPMI1640 with dialyzed fetal bovine serum (RPMI+ds) (AID 1963880). Also: nearly all actives have a fitted effect of over 35% in size. Also: potency is read from the fitted curve at half-maximal effect.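 As to Viability: 100% = DMSO wells and 0% = empty wells on each plate.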 The conditions noted are these: Potency: P12-Ichikawa viability. An outline of the steps:
as §1

Experiment [6] in a line: Quantitative highthroughput screen to assess conditional lethalithy of SEM cells grown in Human Plasma-Like Medium with dialyzed fetal bovine serum (HPLM+ds) (AID 1963882). Also: nearly all actives have a fitted effect of over 35% in size. Also: potency is read from the fitted curve at half-maximal effect. As to Viability: series mostly up to about 46 µM. An outline of the steps:
as §1

The nature of experiment [7]: Quantitative highthroughput screen to assess conditional lethalithy of SEM cells grown in RPMI1640 with dialyzed fetal bovine serum (RPMI+ds) (AID 1963884). Also: nearly all actives have a fitted effect of over 35% in size. Also: potency is read from the fitted curve at half-maximal effect.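 As to Viability: series mostly up to about 46 µM; 100% = DMSO control wells and 0% = empty wells without cells.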 In a few lines: as §1
Experiment [8] is described as follows: Cellular viability qHTS for adrenocortical cancer (ACC) cell line SW-13 (AID 1963989). Also: nearly all actives have a fitted effect of over 65% in size. Also: potency is read from the fitted curve at half-maximal effect.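 As to activity (max response): cells grown in serum-free medium with ITS supplement; % is scaled to controls: 0 for no effect and ±100 for the full control effect.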 To be noted: SW-13 ACC cells viability, CellTiter-Glo, 48 h; activity (max response): stronger effect = lower value. In a few lines: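 Compound titrations (up to 46 uM final, in DMSO) were applied to SW-13 cells for 48 h at 37C/5% CO2. Reading used CellTiter-Glo after 20 min at room temperature; fitted curves yielded IC50 and efficacy.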
(In general: In qHTS, concentration-response curves come from the screen itself.)

Experiment [9] is described as follows: Cellular viability qHTS for adrenocortical cancer (ACC) cell line NCI-H295R (AID 1963990). Also: nearly all actives have a fitted effect of over 60% in size. Also: potency is read from the fitted curve at half-maximal effect. An outline of the steps:
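Readout: CellTiter-Glo luminescence, 20 min RT. Exposure: 48 h, 37C/5% CO2. Cells: NCI-H295R, ITS-DMEM serum-free. Range: up to 46 uM. Analysis: 4PL fit, IC50 plus efficacy.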

A short description of experiment [10]: Quantitative highthroughput screen to assess conditional lethalithy of NOMO1 cells grown in RPMI1640 with dialyzed fetal bovine serum (RPMI+ds) (AID 1963877).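 Also: series mostly up to about 46 µM; 100% = DMSO control wells and 0% = empty wells; nearly all actives have a fitted effect of over 30% in size.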 In a few lines: as §1
Experiment [11] in a line: Quantitative highthroughput screen to assess conditional lethalithy of P12 Ichikawa cells grown in RPMI1640 with untreated serum (RPMI+s) (AID 1963881). Also: nearly all actives have a fitted effect of over 35% in size. Also: potency is read from the fitted curve at half-maximal effect.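 As to Viability: series mostly up to about 46 µM; 100% = DMSO wells and 0% = empty wells without cells.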 The conditions noted are these: Potency: viability. In a few lines:
as §1

For `CCOC(=O)[C@@]1(CCCCCCOc2ccc(Cl)cc2)CO1`, the Potency is 20.9 µM (active) in experiment [1] and 11.7 µM (active) in [3]. For the same molecule, the Potency result in experiment [2] was “inactive”.

As for `CCCCCCCCCCCC(CC1OC(=O)C1CCCCCC)OC(=O)C(CC(C)C)NC=O` (centres undefined), the Potency in experiment [1] was 3.72 µM (active); in [4], 20.9 µM (active); in [5], 23.5 µM (active); in [6], 18.7 µM (active); in [3], 5.9 µM (active); in [7] it was 11.8 µM (active). For the same molecule, the activity (max response) in experiment [8] is 11.6%. For the same molecule, in [9], the Potency result was “inactive”.

For `Cc1nc2ccc(C(=O)N3CCC4(CC3)CC(=O)c3c(cnn3C(C)C)C4)cc2[nH]1`, the Potency in experiment [1] is 20.9 µM (active). The Potency entry in experiment [10] and in [9] was “inactive” each time.

Regarding `Cc1cc(-c2ccc(CC(=O)Nc3ccc(-c4cccnc4)cc3)cc2)ccn1`, the Potency in experiment [1] was 11.8 µM (active); in [5] it was 10.5 µM (active); in [11], 16.6 µM (active); in [6] it was 6.62 µM (active); in [3], 10.5 µM (active); in [7], 8.33 µM (active). The activity (max response) in experiment [8] was -19.6%.

As to `CC1(COc2ccc3c(c2)ncn3-c2ccc3cccc(N4CCC(N)CC4)c3n2)COC1`, the Potency in experiment [1] is 11.6 nM (active) and 10.5 nM (active); in experiment [4] it was 10.5 µM (active); in experiment [3], 0.0209 µM (active); in experiment [8], 25.1 µM (active); in experiment [9], 14.1 µM (active).

As for `O=C(Nc1ncc(-c2cc(C(F)F)nn2-c2c(Cl)cccc2Cl)s1)C1CC1`, the Potency in experiment [1] is 0.372 µM (active); in experiment [4], 0.935 µM (active); in [5], 1.18 µM (active); in experiment [11], 0.935 µM (active); in experiment [6], 1.32 µM (active); in experiment [3] it was 1.18 µM (active). In addition, the Potency in experiment [7] is 1.32 µM (active); in [8], 0.316 µM (active).

As for `CCCCC(C)(C)[C@H](O)C=C[C@H]1[C@H](O)CC(=O)[C@H]1CC=CCCCC(=O)O`, the Potency in experiment [1] is 0.148 µM (active); in experiment [2] it was 20.9 µM (active); in [5], 23.5 µM (active); in experiment [11], 26.4 µM (active); in experiment [6], 20.9 µM (active). In experiment [9], the Potency entry is “inactive”.

In the case of `N#CNC(=NCCCCCCOc1ccc(Cl)cc1)Nc1ccncc1`, the Potency in [1] was 0.0042 µM (active); in experiment [5], 0.0019 µM (active); in experiment [11], 0.0026 µM (active); in [8], 0.0398 µM (active); in experiment [9] it was 0.0158 µM (active). For the same molecule, the Potency result in experiment [6], in experiment [3] and in [7] was “inactive” throughout.

Consider `OCCNC1CCCc2c1[nH]c1ccc(-c3ccccc3)cc21` (centres undefined), for which the Potency was 8.33 µM (active) in experiment [1]; 23.5 µM (active) in [2]; 20.9 µM (active) in [4]; 18.7 µM (active) in experiment [11]; 16.6 µM (active) in experiment [3]; 15.8 µM (active) in experiment [8]. Besides, in experiment [9], the Potency was 7.08 µM (active).

For `CCN(CC)CCCCNc1ncc2c(n1)N(C)C(=O)N(c1c(Cl)c(OC)cc(OC)c1Cl)C2`, the Potency was 14.8 µM (active) in experiment [1]; 26.4 µM (active) in experiment [2]; 14.8 µM (active) in [6]; 13.2 µM (active) in [3]; 14.8 µM (active) in experiment [7]; 25.1 µM (active) in experiment [8].

Regarding `O=C1c2c(O)ccc(O)c2C(=O)c2c(NCCNCCO)ccc(NCCNCCO)c21`, the Potency in experiment [1] was 59.6 nM (active) and 20.9 nM (active); in [4], 0.296 µM (active); in experiment [5], 0.332 µM (active); in experiment [11] it was 0.264 µM (active); in experiment [6] it was 0.332 µM (active); in experiment [3] it was 0.235 µM (active). Further, the Potency in [7] is 0.332 µM (active); in experiment [8], 1.16 µM (active) and 2.51 µM (active); in [9] it was 4.11 µM (active) and 3.98 µM (active).

As to `CN1N=C(N)c2cn([C@@H]3O[C@H](COP(=O)(O)O)[C@@H](O)[C@@H]3O)c3ncnc1c23`, the Potency in [1] is 0.0742 µM (active); in experiment [2] it was 5.26 µM (active); in experiment [6], 0.0296 µM (active); in experiment [3], 0.0296 µM (active); in experiment [7], 0.0074 µM (active).

Take `Nc1nc2c(c(=O)[nH]1)N(C=O)[C@H](CNc1ccc(C(=O)N[C@@H](CCC(=O)O)C(=O)O)cc1)CN2`: the Potency result in experiment [1], in [6], in [3], in [7] and in experiment [9] was “inactive” in each case. For the same molecule, the Potency in experiment [4] is 2.96 µM (active); in experiment [5] it was 3.32 µM (active); in [11], 2.64 µM (active). Further, in [8], the activity (max response) is 4.65%.

`CCn1cc(-c2ccnc3[nH]c(-c4cccc(CN(C)C)c4)cc23)c(-c2ccc(NC(=O)N(C)C)cc2)n1`: the Potency was 282 nM (active) and 235 nM (active) in experiment [1]; 0.0662 µM (active) in [4]; 0.0833 µM (active) in [5]; 0.0833 µM (active) in experiment [11]; 0.0743 µM (active) in experiment [6]; 0.0469 µM (active) in [3]. Further, the Potency is 0.059 µM (active) in experiment [7], 17.8 µM (active) in experiment [8] and 12.6 µM (active) in experiment [9].

As for `Cc1cc(Nc2cc(NC(=O)c3c(Cl)cccc3Cl)ccn2)nc(N)n1`, the Potency in experiment [1] is 0.164 µM (active); in [5] it was 1.18 µM (active); in experiment [9], 7.08 µM (active).

Take `COc1ccccc1[C@H](c1cccc2ccccc12)[C@@](C)(C#N)C(=O)N1CCC(c2cccc(C(F)(F)F)c2)CC1`: the Potency in experiment [1] was 8.33 µM (active); in experiment [4], 16.6 µM (active). For the same molecule, the activity (max response) in [8] was -5.9%. Also, the Potency entry in experiment [9] was “inactive”.

In the case of `OC[C@H]1OC(O)C[C@@H](O)[C@H]1O` (some centres undefined), the Potency entry in [1], in experiment [4], in experiment [5], in experiment [11], in experiment [6] and in [3] was “inactive” throughout. The Potency result in experiment [7] and in [9] was “inactive” throughout. For the same molecule, the activity (max response) in experiment [8] was 7.09%.
